Our source for the outcome and AC50 values is PubChem BioAssay (EPA / NIEHS).

The structures appear in SMILES notation. Where a structure was tested more than once in an assay, its records may differ in their call. Calls of active or inactive are those of the source. Rule for the calls: active = hit-call score of the fitted dose curve at least 0.9, where 1 is the maximum; inactive = score below 0.9.

Sequence of Nuclear respiratory factor 1 (Homo sapiens) (Q16656 whole entry, looked up): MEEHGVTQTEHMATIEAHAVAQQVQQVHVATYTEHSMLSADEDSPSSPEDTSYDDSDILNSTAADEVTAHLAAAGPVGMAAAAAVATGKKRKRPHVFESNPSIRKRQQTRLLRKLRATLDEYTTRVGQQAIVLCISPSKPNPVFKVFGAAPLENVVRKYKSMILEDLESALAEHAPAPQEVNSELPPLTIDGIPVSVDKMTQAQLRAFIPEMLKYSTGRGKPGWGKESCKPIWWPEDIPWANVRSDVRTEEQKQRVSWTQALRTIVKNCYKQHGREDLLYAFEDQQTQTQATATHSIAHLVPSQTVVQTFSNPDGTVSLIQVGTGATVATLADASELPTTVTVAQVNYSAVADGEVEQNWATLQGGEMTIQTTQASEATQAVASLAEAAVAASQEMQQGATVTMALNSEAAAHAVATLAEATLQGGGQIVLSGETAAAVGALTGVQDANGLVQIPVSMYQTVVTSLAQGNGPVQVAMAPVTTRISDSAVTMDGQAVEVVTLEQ

The assay addresses Nuclear respiratory factor 1 (Homo sapiens) (UniProt Q16656). Briefly: ATG_NRF1_CIS: Attagene CIS-FACTORIAL HepG2 Assay for human Nuclear Respiratory Factor 1 (NRF1) Orphan Gene (AID 2282987). The settings on record: HepG2 NRF1 cis-element reporter, Attagene multiplex; actives raise or lower the signal. As to the method: ATG_CIS is a cell-based, multiplexed-readout assay that uses HepG2, a human liver cell line, with measurements taken at 24 hours after chemical dosing in a 24-well plate.ATG_NRF1_CIS is one of 52 assay component(s) measured or calculated from the ATG_CIS assay. It is designed to make measurements of mRNA induction, a form of inducible reporter, as detected with fluorescence intensity signals by Reverse transcription polymerase chain reaction (RT-PCR) and Capillary electrophoresis technology.Data from the assay component ATG_NRF1_CIS was analyzed into 1 assay endpoint. This assay endpoint, ATG_NRF1_CIS, was analyzed with bidirectional fitting relative to DMSO as the negative control and baseline of activity. Using a type of inducible reporter, measures of mRNA for gain or loss-of-signal activity can be used to understand the reporter gene at the transcription factor-level as they relate to the gene NRF1. Furthermore, this assay endpoint can be referred to as a primary readout, because this assay has produced multiple assay endpoints where this one serves a reporter gene function. To generalize the intended target to other relatable targets, this assay endpoint is annotated to the dna binding intended target family, where the subfamily is nuclear respiratory factors.
Human liver HepG2 cells are transiently transfected with multiple reporter transcription units (MRTUs) in 6-well plates using FuGene 6 reagent (Roche; 3 ml FuGene/1 mg DNA). The MRTU constructs are regulated by a cis-regulating element (promoter). […] A major difference between the CIS and TRANS system is that in CIS activities of endogenous TFs are measured, whereas the TRANS assay evaluates changes in activities of exogenous, chimeric NR-Gal4 proteins. […] At the end of 24 hour incubation, total RNA was isolated using TriZol reagent (Invitrogen). The isolated RNA is then reverse-transcribed using oligo(dT) primer and Mo-MLV reverse transcriptase (Invitrogen) with DNAse I (Ambion) treatment for 30 min. The one-tenth of the produced cDNA was amplified by PCR using Taq DNA polymerase (Invitrogen) and two reporter sequence-specific primers. The PCR products were fluorescently labeled by primer extension with 6-arboxyfluorescein (6-FAM) 5'-labeled reporter sequence-specific primer (2 min at 95 C, 20 s at 68 C and 10 min at 72 C) and these products were digested with 5U of HpaI (New England Biolabs) for 2h at 37 C. The fragments were purified using Qiaquick PCR columns (Qiagen), analyzed on an ABI 3130xL genetic analyzer (Applied Biosystems) with peak positions identified by using a set of X-rhodamine (ROX)-labeled MapMarker1000 molecular weight standards (BioVentures). The raw capillary electrophoresis data was processed using Attagraph software (Attagene).
Regarding `OCC(F)(F)C(F)(F)C(F)(F)C(F)(F)C(F)(F)C(F)(F)F`, the outcome was inactive. Still for that read-out and setting: the result for `C=C(C)C(=O)OCC(F)(F)C(F)(F)C(F)(F)C(F)(F)C(F)(F)C(F)(F)C(F)(F)F` reads “inactive”; that for `OCC(F)(F)C(F)(F)C(F)(F)F`, “inactive”.

Regarding `c1ccc(-c2ccccc2-c2ccccc2)cc1`, the result was inactive.

Regarding `OCCCC(F)(F)C(F)(F)C(F)(F)C(F)(F)C(F)(F)C(F)(F)C(F)(F)F`, the AC50 is 126 µM (active) and the outcome was inactive. In the case of `CC(CCl)OP(=O)(OC(C)CCl)OC(C)CCl` (stereo not given), the molecule was classed as inactive. Regarding `FC(F)(F)C(F)(F)C(F)(F)C(F)(F)C(F)(F)C(F)(F)C(F)(F)C(F)(F)CCS`, the molecule was called inactive.

`FC1CC(F)(F)C(F)(F)C1(F)F` (stereo not given): the molecule was called inactive. On the same count and under the same terms, the result for `FC(F)(F)C(F)(F)C(F)(F)C(F)(F)CCI` reads “inactive”; that for `C=CC(=O)OCC(F)(F)C(F)(F)C(F)(F)C(F)(F)COC(=O)C=C`, “inactive”.

On to `O=C(CC(=O)C(F)(F)C(F)(F)F)C(F)(F)F`, for which the call was inactive. Still for that read-out and setting: the result for `Cc1cccc(N(C)C)c1` reads “inactive”. On the same count and under the same terms, the result for `O=C(O)C=C(C(F)(F)F)C(F)(F)F` reads “inactive”; that for `C1COCCN1`, “inactive”. Turning to `Nc1ccc(Oc2cccc(Oc3ccc(N)cc3)c2)cc1`, the AC50 is 76.4 µM (active). The same measure, in the same setting: the result for `CC(=O)Nc1ccc(N=Nc2cc(C)ccc2O)cc1` reads 27.1 µM (active). In the case of `COC(=O)CCC(F)(F)C(F)(F)C(F)(F)C(F)(F)F`, the molecule was called inactive.

With `O[Si](c1ccccc1)(c1ccccc1)c1ccccc1`, the AC50 was 100 µM (active). Regarding `O=C(O)C(F)(F)C(F)(F)C(F)(F)C(F)(F)C(F)(F)C(F)(F)C(F)(F)C(F)(F)C(F)(F)C(F)F`, the molecule was called inactive. Same read-out and setting: the result for `O=C(O)C(F)(F)C(F)(F)C(F)(F)C(F)(F)C(F)(F)C(F)(F)C(F)(F)C(F)(F)C(F)(F)C(F)(F)C(F)(F)C(F)(F)C(F)(F)F` reads “inactive”; that for `CC(C)OC(=O)c1ccccc1C(=O)OC(C)C`, “inactive”; that for `O=C(O)C(F)(F)C(F)(F)C(F)(F)C(F)(F)F`, “inactive”. On the same count and under the same terms, to `FC(F)(F)C(F)(F)C(F)(F)CI` belongs “inactive”; to `C=CC/C=C/C/C=C/C/C=C/C`, “inactive”; to `CCN(CC)c1ccc2c(C)cc(=O)oc2c1`, “inactive”. On the same count and under the same terms, to `C=CC(=O)OCC(F)(F)C(F)(F)C(F)(F)C(F)(F)C(F)(F)C(F)(F)C(F)(F)F` belongs “inactive”; to `CCC(=O)OCCc1ccccc1`, “inactive”; to `O=C(O)C(F)(F)C(F)(F)C(F)(F)F`, “inactive”. Consider `Cc1ccc(S(=O)(=O)OCC(F)(F)C(F)(F)C(F)(F)C(F)(F)C(F)(F)C(F)F)cc1`, for which the call was inactive.

Turning to `COC(=O)C1CCC(C(=O)OC)CC1` (stereo not given), the outcome was inactive. Still for that read-out and setting: the result for `OCC(F)(F)C(F)(F)C(F)(F)C(F)F` reads “inactive”; that for `[Co]`, “inactive”. With `CS(C)(=O)=O`, the molecule was called inactive. Same read-out and setting: the result for `Oc1ccc(Nc2ccccc2)cc1` reads “inactive”; that for `FC(F)(I)C(F)(F)C(F)(F)C(F)(F)I`, “inactive”; that for `FC(F)(F)C(F)(F)C(F)(F)C(F)(F)C(F)(F)C(F)(F)C(F)(F)C(F)(F)F`, “inactive”. Still for that read-out and setting: to `Nc1ccc([N+](=O)[O-])cc1O` belongs “inactive”. On the same count and under the same terms, the result for `OCCCC(F)(F)C(F)(F)C(F)(F)F` reads “inactive”; that for `FC(F)(F)C(F)(F)C(F)(F)C(F)(F)C(F)(F)C(F)(F)CCS`, “inactive”.

Usually AC50 stands for the concentration at which the activity in the assay is half-maximal.
